Assay outcomes from PubChem BioAssay.
This is a sample that favours compounds with a hit; in the whole collection about 3.5% have one here.
Kir21 inh = inhibitors of mouse Kir2.1 inward-rectifier potassium channel. HEK293-Kir2.1, FluxOR thallium flux fluorescence; stronger effect = lower value. B-score at 10 µM. actives 0.85% (n = 310,000). AID 1672, 2009;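 active means fluorescence ratio B-score at or below minus 3 SD of library scores, with starting-brightness B-score within 2 SD, cut at about -4.2 in these data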;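 further: channel flux triggered by added potassium and thallium sulfate stimulus; B-score of peak minus minimum fluorescence over baseline after thallium stimulus; more negative B-score means stronger Kir2.1 block with less thallium influx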
Target sequence (P35561 whole entry, looked up): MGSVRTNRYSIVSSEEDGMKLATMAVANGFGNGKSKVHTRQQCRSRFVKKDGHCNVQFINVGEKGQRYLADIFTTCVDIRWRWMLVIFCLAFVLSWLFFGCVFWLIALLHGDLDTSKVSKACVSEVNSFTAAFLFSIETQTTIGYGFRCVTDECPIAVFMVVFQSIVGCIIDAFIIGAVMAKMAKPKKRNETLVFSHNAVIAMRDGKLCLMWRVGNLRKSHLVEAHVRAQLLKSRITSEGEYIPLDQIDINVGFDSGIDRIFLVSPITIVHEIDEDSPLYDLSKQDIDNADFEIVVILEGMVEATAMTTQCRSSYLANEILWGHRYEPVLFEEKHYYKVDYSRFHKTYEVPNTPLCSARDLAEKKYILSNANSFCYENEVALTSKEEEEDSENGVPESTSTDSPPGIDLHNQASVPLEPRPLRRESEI
KCNK3 inh = human KCNK3 channel inhibitors, primary screen, CHO cells, FluxOR thallium flux, B-score | FluxOR fluorescence; stronger effect = lower value | actives 0.84% (n = 340,000) | Potassium channel subfamily K member 3 (Homo sapiens), O14649 | B-score at 10 µM | AID 602410, 2012;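 active means B-score under library mean minus 4 SD, starting fluorescence ratio at most library mean plus 5 SD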;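 further: more negative B-score means stronger inhibition of thallium flux through KCNK3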
TMEM16A inh = TMEM16A chloride channel inhibitors, primary screen, cell-based, HTS | Anoctamin-1 (Mus musculus), Q8BHY3 | normalized B-score (activity score, 25-100; higher = stronger inhibition) at 10 µM | actives 1.2% (n = 310,000) | HEK293 TMEM16A/YFP iodide influx fluorescence, ionomycin;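 active means ratio plate-corrected score three or more library SD toward inhibition, starting fluorescence score within five deviations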;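 further: score derived from kinetic fluorescence span divided by baseline fluorescence per well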
KCNK9 block = KCNK9 potassium channel inhibitors, primary screen, HEK293 cells, thallium flux. Potassium channel subfamily K member 9 (Homo sapiens), Q9NPC2. FluxOR thallium flux fluorescence; stronger effect = lower value. B-score at 10 µM. actives 1.2% (n = 310,000). AID 488922, 2010;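 active means ratio B-score over 3 SD below the library mean, with starting fluorescence within 5 SD of its mean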;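 further: negative B-score means less thallium flux so channel inhibition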
TMEM16A act = TMEM16A chloride channel activators or potentiators, primary screen, cell-based, HTS; Anoctamin-1 (Mus musculus), Q8BHY3; HEK293 TMEM16A/YFP-H148Q/I152L, iodide quench fluorescence; stronger effect = lower value; B-score at 10 µM; actives 0.3% (n = 340,000); AID 623877, 2012;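 active means fluorescence-ratio B-score plate-corrected deviation score at least 3 library SD below zero, with starting fluorescence score within 5 deviations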;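 further: channel opened by trigger with iodide after compound preincubation; score built on the fluorescence ratio of max minus min over baseline; more negative score means more quench and so TMEM16A activation or potentiation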
KCNK9 block conf = KCNK9 potassium channel inhibitors, confirmation, HEK293 cells, thallium flux, duplicate | shares compounds with KCNK9 block | FluxOR thallium flux fluorescence | inhibition, % at 10 µM | actives 43% (n = 4,900) | AID 492992, 2010;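 active means thallium signal inhibited by more than 5 SD of the compound-free buffer control wells, on both duplicate plates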;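 further: 0% = assay buffer control wells without compound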
Kir2-1 spec = mouse Kir2.1 channel inhibition, confirmation, selectivity assay for KCNK9 modulator project, cell-based, HEK293, thallium flux; shares compounds with KCNK9 block; actives 4% (n = 4,900); AID 492993, 2010; Kir2.1 cells, FluxOR thallium flux fluorescence; inhibition, % at 10 µM;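 active means thallium signal drop more than 5 SD beyond the mean of the no-compound control wells, seen in both duplicate plates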;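 further: signal is fluorescence rise after thallium addition divided by baseline fluorescence; plate controls were assay buffer only for no effect and full block by chlorpromazine control for full effect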
KCNK9 uninduced = thallium flux in non-induced HEK293 cells, confirmation, counter-screen for KCNK9 inhibitor project, cell-based, second counter screen, non-induced KCNK9-HEK293; shares compounds with KCNK9 block; FluxOR thallium flux; inhibition, % at 10 µM; actives 40% (n = 4,900);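 active means thallium signal drop beyond 5 SD of the untreated control mean, on both duplicate plates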;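 further: plate controls were buffer only IC0 wells for no effect and SID17386958 at its maximal inhibitory level for full effect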
The depositor's hits bear a star; i = inactive; / = no result given.

SMILES	Kir21 inh	KCNK3 inh	TMEM16A inh	KCNK9 block	TMEM16A act	KCNK9 block conf	Kir2-1 spec	KCNK9 uninduced
CCN1CC2=C(OC(N)=C(C#N)C2c2cccs2)/C(=C/c2cccs2)C1 (configuration not stated)	1.2	i	i	-8.9*	i	35%*	i	31%*
Clc1ccccc1-c1ccc(CN2CCN(c3ccccc3)CC2)o1	-1.4	i	i	i	i	i	i	i
Cc1cc(C)c(NC(=O)CCN2C(=O)c3ccccc3S2(=O)=O)c(C)c1	-1.1	i	i	i	i	/	/	/
N#Cc1cc2c(nc1SCc1cccc(Cl)c1)CCCCC2	-0.75	i	i	-8.3*	i	27%*	i	35%*
COCCn1c(C)c(C)c2c(NCCc3ccccc3)ncnc21	0.18	i	i	i	i	/	/	/
CN(C/C=C/C#CC(C)(C)C)Cc1cccc2ccccc12	-0.03	i	i	i	i	i	i	i
Cc1ccc(CN2CCN(/N=C/C(Br)=C\c3ccccc3)CC2)cc1	-0.37	i	i	i	i	i	i	i
O=C(NCC(c1ccco1)N1CCc2ccccc2C1)c1ccc(Br)cc1 (configuration not stated)	-2.8	i	i	i	i	i	i	35%*
CC1CN(C(=O)N2c3ccccc3Sc3ccccc32)C(C)CC1=O (configuration not stated)	-0.22	i	i	-8.1*	i	30%*	i	29%*
CCc1ccc(NC(=O)COC(=O)/C(=C/c2ccccc2OC)c2ccccc2)cc1	1	i	i	i	i	i	i	i
CC1(C)Oc2ccc3ccc(=O)oc3c2/C(=C/O)C1=O	-0.27	i	i	i	i	/	/	/
Cc1ccc(-c2ccc(SCC(=O)N3CCCc4ccccc43)nn2)cc1	-0.04	/	i	i	/	i	i	i
Cc1c(Cl)c([N+](=O)[O-])nn1Cc1ccc(C(=O)N/N=C\c2cccc(Br)c2)o1	-0.36	i	i	-8.5*	i	42%*	i	27%*
CCOc1ccccc1NC(=O)Cc1coc2ccc(C)cc12	-1.2	i	i	-11*	i	25%*	i	43%*
CN(C)CC/C=C1\c2cc(Cl)ccc2Sc2cc(F)c(F)cc21	-4.2*	i	i	i	i	i	34%*	i
CCN(CC)S(=O)(=O)c1ccc(OC(C)C)c(NC(=O)C2=COCCO2)c1	-0.02	i	i	i	i	/	/	/
O=C1C2C3C=CC(C4CC34)C2C(=O)N1c1cccc2ccccc12 (configuration not stated)	-1.3	i	i	i	i	/	/	/
Cc1ccnc(NC(=O)C(C)n2cc([N+](=O)[O-])cn2)c1 (configuration not stated)	-2.9	i	i	i	i	/	/	/
Cc1sc(NC(=O)c2ccco2)c(CN2CCCCC2)c1C	0.37	i	i	i	i	/	/	/
O=C(NC1CCCCC1)N1CCN(C(c2ccccc2)c2ccccc2)CC1	0.26	i	i	i	i	/	/	/
CSc1c(CC(=O)Nc2ccccc2)n(C)c2ccccc12	0	i	i	i	i	/	/	/
SC(COCc1ccccc1)CN1CCN(Cc2ccc3c(c2)OCO3)CC1 (configuration not stated)	-0.49	i	i	i	i	i	i	i
c1coc(CNc2nc3ccccc3n2CCN2CCOCC2)c1	-0.02	i	i	i	i	/	/	/
CC(C)N(Cc1ccccc1)S(=O)(=O)c1cccs1	-4.8*	-11*	i	-8.5*	i	40%*	i	37%*
O=C(CSc1nc(CCC2CCCC2)nc2ccccc12)NCc1ccc2c(c1)OCO2	-0.46	i	i	-13*	i	47%*	i	i
SMILES	Kir21 inh	KCNK3 inh	TMEM16A inh	KCNK9 block	TMEM16A act	KCNK9 block conf	Kir2-1 spec	KCNK9 uninduced
CCCCCCNC(=O)CCCCCNS(=O)(=O)c1ccc(Br)cc1	-0.82	i	i	i	i	/	/	/
Nc1c(-c2ccccc2)c(CSc2nc3ccccc3[nH]2)nn1-c1ccc(Cl)cc1	-1.2	i	i	-9.3*	i	60%*	i	28%*
CN(C)CC/C=C1\c2cc(F)ccc2CSc2ccccc21	-0.13	i	i	i	i	/	/	/
Brc1cc2c(cc1/C=N/Nc1nc(N3CCOCC3)nc(N3CCOCC3)n1)OCO2	0.35	i	i	i	i	/	/	/
O=C(O)c1ccccc1C(=O)N1N=C(c2ccccc2)CC1c1ccccc1O (configuration not stated)	0.02	i	i	-8.3*	i	42%*	i	i
CSc1ccc(CN(C)CC(=O)Nc2ccc(C)cc2Br)cc1	1	i	i	i	i	i	i	i
COc1cccc(CN2CCN(S(=O)(=O)c3ccccc3)CC2)c1OC	-0.73	i	i	i	i	/	/	/
Cc1cccc(NC(=O)CSc2n[nH]c(-c3ccncc3)n2)c1C	-0.52	i	i	i	i	/	/	/
NC(=S)N/N=C/c1ncc(C(F)(F)F)cc1Cl	0.17	i	i	i	i	/	/	/
CC(C)c1ccc(NC2CCCN(C(=O)c3cccs3)C2)cc1 (configuration not stated)	0.11	i	i	i	i	i	i	i
N#Cc1cnn(-c2cccc(Cl)c2)c1-n1cccc1	0.57	i	i	i	i	/	/	/
CCOC(=O)c1c(C)[nH]c(N=Nc2ccccc2C)c1C	1.1	i	i	-9.4*	i	52%*	i	i
CC1CC(C)CN(S(=O)(=O)c2ccc(C(=O)N3CCN(c4ccccc4)CC3)cc2)C1 (configuration not stated)	0.64	i	i	i	i	i	i	i
